Data published in PubChem BioAssay AID504853 (Southern Research Specialized Biocontainment Screening …, 2011).
Measured potencies and affinities stand elsewhere. Values without a mark were called inactive. No rule for the calls is given here.

Assay: HepG2 cell cytotoxicity, dose response, cytotoxicity control, set 3 (AID 504853)
Details: series mostly up to 50 µM; viability: at the top concentration

SMILES	viability
CC1CCN(C(=O)CSc2nc3ccccc3c(=O)[nH]2)CC1	99.3%
Nc1cc(=O)[nH]c(SCC(=O)NC2CCCCC2)n1	99.6%
O=c1[nH]c(=S)[nH]c2ccccc12	99.8%
CC1CCN(C(=O)C2CCN(c3nnc(-n4cccc4)s3)CC2)CC1	80.1%
O=C(CSc1nc2ccccc2c(=O)[nH]1)NC1CCCCC1	107%
CC(C)NC(=O)CSc1nc2ccccc2c(=O)[nH]1	93.4%
CC(C)CCNC(=O)CSc1nc2ccccc2c(=O)[nH]1	102%
CN1CCC(NC(=O)CSc2nc3ccccc3c(=O)[nH]2)CC1	109%
CCC(Sc1nc2ccccc2c(=O)[nH]1)C(=O)Nc1cccc(OC)c1 (stereo unspecified)	100%
CCSc1nc2ccccc2c(=O)[nH]1	98.5%
NC(=O)CSc1nc2ccccc2c(=O)[nH]1	106%
COc1ccc(NC(=O)CSc2nc3ccccc3c(=O)[nH]2)cc1	105%
CNC(=O)CSc1nc2ccccc2c(=O)[nH]1	109%
CCC(Sc1nc2c(c(=O)[nH]1)CCC2)C(=O)Nc1cccc(OC)c1 (stereo unspecified)	90.7%
Cc1nc(SCc2ccccc2Cl)[nH]c(=O)c1C	107%
COC(=O)c1ccc(CNc2c(N3CCCC3)c(=O)c2=O)cc1	101%
CCOC1OC(=O)C(Cl)=C1Nc1ccccc1C (stereo unspecified)	98.3%
Cc1nc(SCC(=O)NC2CCCC2)[nH]c(=O)c1C	107%
CN(C(=O)CSc1nc2ccccc2c(=O)[nH]1)C1CCCCC1	98.8%
Cc1nc(SCC(=O)N(C)c2ccccc2)[nH]c(=O)c1C	99.8%
Cc1cc(=O)[nH]c(SCC(=O)NC2CCCCC2)n1	89.2%
